Screening data: PubChem BioAssay, National Center for Advancing Translational Sciences (NCATS)
SW480 rereplic = DNA re-replication induction in SW480 cells | SW480 DNA re-replication, Hoechst DNA content imaging, 48 h | Potency, µM (doses to about 46.1 µM), for inactives: at the highest dose re-replication activation, hits mostly activators | 340,000 compounds, 1.8% hits | AID 624297; also: % of control where 0% means no effect; nearly all actives have a fitted effect of over 55% in size
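Compounds, transferred as 23 nL by pin tool, were incubated with cells for 48 hr; DNA content per nucleus was then quantified by Hoechst staining and fluorescence plate imaging.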
KB-V1 MDR tox = kills drug-selected multidrug resistant KB-V1 cells; KB-V1 MDR cells viability, CellTiter-Glo, 72 h; Potency, µM (titrated, usually from 46.1 µM), actives largely listed as cytotoxic; 400,000 compounds, 3.4% hits; AID 1347076; also: % is scaled to controls: 0 for no effect and ±100 for the full control effect; nearly all actives have a fitted effect of over 60% in size
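Cytotoxicity via CellTiter-Glo luminescence after 72 h compound exposure at 37 degrees C. Cells: drug-selected KB-V1 line, DMEM phenol-red free plus 10% FBS. Compounds tested at multiple concentrations; normalized data fitted to concentration-effect curves.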
RGS4 inh = inhibitors of human regulator of G protein signaling 4; P49798; Transcreener GDP fluorescence polarization, RGS4-accelerated GTP hydrolysis; 390,000 compounds, 0.039% hits; AID 504845; Potency, µM (series often up to 114 µM), for the others: at the highest dose activity change, negative = inhibition, hits mostly inhibitors; also: % is scaled to controls: 0 for no effect and ±100 for the full control effect; nearly all actives have a fitted effect of over 75% in size
Target sequence (P49798 whole entry, looked up): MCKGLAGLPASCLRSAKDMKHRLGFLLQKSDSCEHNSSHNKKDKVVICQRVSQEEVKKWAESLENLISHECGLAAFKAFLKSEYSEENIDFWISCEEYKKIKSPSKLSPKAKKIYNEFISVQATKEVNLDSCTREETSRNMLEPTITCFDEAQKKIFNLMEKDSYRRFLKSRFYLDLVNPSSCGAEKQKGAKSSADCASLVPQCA
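MLSMR compounds (23 nl, pin-transferred) preincubated 10 min at room temperature with a 500nM (2x) first reagent, then RGS4 at 900nM (2x) plus Transcreener GDP mix added; fluorescence polarization (620/688 nm) read before and after 90 min at 30 °C.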
KB-3-1 cytotox = kills parental KB-3-1 adenocarcinoma cells. 400,000 compounds, 1.4% hits. KB-3-1 viability, CellTiter-Glo ATP luminescence, 72 h. Potency, µM (titrated, usually from 46.1 µM), hits mostly cytotoxic; also: % is scaled to controls: 0 for no effect and ±100 for the full control effect; nearly all actives have a fitted effect of over 60% in size
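Screening of KB-3-1 cells (DMEM, 10% FBS, phenol-red free) ran from lowest to highest compound concentration; after 72 h at 37 °C viability was read luminescently and curves fitted.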
MCF10A rerep = inducers of DNA re-replication in MCF 10A breast cells; AID 624296; Potency, µM (highest dose often 46.1 µM), for inactives: at the top dose activity, positive = re-replication, most hits filed as activators; 350,000 compounds, 2.9% hits; MCF 10A DNA re-replication, Hoechst nuclear intensity, 48 h; also: % of control where 0% means no effect; nearly all actives have a fitted effect of over 50% in size
PTAP TSG101 blk = blocks PTAP/TSG101 interaction to inhibit HIV-1 budding; 340,000 tested, under 10 active; Q99816; Potency, µM (series often up to 115 µM), without a hit: at the top dose activity change, negative = inhibition, usual class: inhibitors; Fluorescence polarization, FITC-PTAP peptide / Tsg101 binding; active = well fitted inhibition curve with a large enough effect in the main read-out, with a control signal flat, not every such curve was filed as active; inconclusive = small, poorly fitted or top-dose-only effect, or effect the other way, or a change in a side signal; inactive = no such curve, though single readings can be large or run the other way; also: % of control where 0% means no effect
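Fluorescence anisotropy tracks displacement of a FITC-tagged PTAP peptide (50 nM) from the Tsg101 binding domain (10 uM), following a 20 min room-temperature incubation at pH 7.5.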
Active calls of the source: *; i = inactive; ? = inconclusive; / = not tested or not shown; [ ] = dose if it differs, or a comment. Sampled rows, rich in hits. Any-hit rate of the full collection: about 6.6%. Unless noted, calls follow the shape of the dose curve; as a rule, active = well fitted curve in the direction sought with a large enough effect; inconclusive = small, poorly fitted or top-dose-only effect, or another doubt; inactive = no such curve, though single readings can be large; an effect the other way counts as inactive or inconclusive. Potency is read from the fitted curve at half-maximal effect.

SMILES	SW480 rereplic	KB-V1 MDR tox	RGS4 inh	KB-3-1 cytotox	MCF10A rerep	PTAP TSG101 blk
CCOc1ccc2nc(SCC(=O)NC3CCCCC3)[nH]c2c1	-2%	16µM*	-19%	i	11%	-6%
CC(=O)O[C@]1(C(C)=O)CCC2C3C=C(C)C4=CC(=O)CC[C@]4(C)C3CC[C@@]21C (stereo partly specified)	40%	i	-9%	i	5%	-1%
O=C(NCCc1ccccc1)c1ccc2c(c1)N(Cc1ccccc1)C(=O)c1ccccc1S2=O (stereo unspecified)	/	/	14%	/	/	/
Cc1ccc(C2CC(=O)C=C(Nc3ccc(Cl)cc3)C2)cc1 (stereo unspecified)	6%	?	5%	i	?	-1%
Cn1nnnc1Sc1ncnc2scc(-c3ccc4c(c3)OCO4)c12	12%	i	-22%	i	23µM*	2%
Cc1ccccc1N=Cc1cccc(O)c1O	6.5µM*	?	-112%	i	?	-5%
Cc1ccc(NC(=O)Cn2ccn(-c3ccccc3)c(=O)c2=O)cc1	/	/	-15%	/	/	/
Fc1ccccc1N1CCN(c2ncnc3onc(-c4cccc(Cl)c4)c23)CC1	/	?	-1%	?	/	/
COc1ccc(Nc2cc(C)nc3ncnn23)cc1	22%	i	-15%[56.9 µM]	i	?	0%
O=C(CCS(=O)(=O)c1ccc(F)cc1)Nc1ccc(N2CCN(Cc3ccccc3)CC2)cc1	0%	18µM*	?	i	8%	-2%
Cc1ccc(S(=O)(=O)NCCc2ccncc2)cc1C	-25%	i	-16%	i	-6%	0%
Cc1ccc(C(=O)/C=C/c2ccc(Br)cc2)o1	18µM*	i	-24%	i	7.3µM*	-2%
Cc1cccc(C)c1Cn1c(C)c(C(=O)NCc2ccc(C#N)cc2)sc1=O	/	18µM*	/	?	/	/
O=C1C=C(c2ccc3ncccc3c2)C[C@@H](c2ccc(Cl)cc2)C1	8%	?	-15%	?	23µM*	-2%
Cc1ccc(C(=O)N2CCCN(c3nc4cc5c(cc4cc3C#N)OCO5)CC2)cc1	13µM*	23µM*	15%	?	8.2µM*	-7%
C[N+]1(CC(=O)c2ccc(Cl)cc2)CCOCC1	/	i	/	i	/	/
CC(C)c1ccc(NC(=O)C2CCCN(S(=O)(=O)c3cccc4nsnc34)C2)cc1 (stereo unspecified)	/	i	16%	i	/	/
C=CCn1c(=O)c2c3c(sc2n2c(Nc4ccc(C(=O)OCC)cc4)nnc12)CCCC3	13µM*	i	20%	i	11%	-5%
Cc1ccc(NS(=O)(=O)c2ccc(C(=O)N3CCCCCC3)cc2)cc1	2%	4.6µM*	-6%	?	4%	0%
CCCCN1CCc2c1nc1ccc(Br)cc1c2N	1%	21µM*	9%	i	5%	1%
CCCN(S(=O)(=O)c1ccccc1F)S(=O)(=O)c1ccccc1Br	?	i	-7%	i	21µM*	-2%
COc1ccc(CCn2c(=N)c(C(=O)N3CCN(C)CC3)cc3c(=O)n4ccccc4nc32)cc1	23µM*	i	7%	i	9.2µM*	-4%
C=C1CCN(C(Cc2ccccc2)C(=O)NC2CCN(Cc3ccccc3)CC2)S(=O)(=O)c2ccccc21 (stereo unspecified)	/	/	-25%	/	/	/
O=C(C#Cc1ccccc1)Nc1ccc(F)cc1	?	i	5%	?	0%	1%
COc1ccccc1N1CCN(C(c2cccs2)C(C)NC(=O)c2cccnc2)CC1 (stereo unspecified)	1%	i	-12%	i	10%	-1%
COc1ccc(NC(=O)c2c(NCc3ccc(OC)c(OC)c3OC)sc3c2CCC3)c(OC)c1	/	i	?	i	/	/
COC(=O)CSc1nnc2n1C(C)(C)Cc1ccccc1-2	-1%	i	27%	i	5%	-8%
